Experimental findings from PubChem BioAssay are described below.

Values without a mark were called inactive. The rule behind the calls is not given here.

Chain of Pantothenate synthetase (Mycobacterium tuberculosis (strain ATCC 25618 / H37Rv)) (P9WIL5 whole entry, looked up): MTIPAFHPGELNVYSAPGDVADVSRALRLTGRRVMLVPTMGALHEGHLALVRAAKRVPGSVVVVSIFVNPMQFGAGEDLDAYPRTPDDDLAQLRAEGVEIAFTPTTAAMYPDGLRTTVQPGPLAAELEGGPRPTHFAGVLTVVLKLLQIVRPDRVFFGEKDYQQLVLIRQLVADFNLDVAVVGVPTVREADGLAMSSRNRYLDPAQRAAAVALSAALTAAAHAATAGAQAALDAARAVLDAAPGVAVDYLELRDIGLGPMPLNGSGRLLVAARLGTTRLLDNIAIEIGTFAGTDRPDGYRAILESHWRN

The experiment addresses Pantothenate synthetase (Mycobacterium tuberculosis (strain ATCC 25618 / H37Rv)) (UniProt P9WIL5). As to the kind of experiment: Coupled enzyme confirmation of inhibitors against recombinant Mtb PanC (AID 375).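 Note: 0% = full reaction with vehicle and 100% = no enzyme background.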 To be noted: coupled enzyme assay; at 10 µM, stronger effect = higher value.
Broadly, the inhibition is the change of the read-out against control, counted positive when it falls. Regarding `O=C(CN1CCN(c2nc(-c3ccc(Cl)cc3)cs2)CC1)NCc1ccco1`, the inhibition is 4%.

Turning to `C=CCn1c(N)c(C(=O)NCCC2=CCCCC2)sc1=S`, the inhibition is 0%.

`CSCCC(C(=O)Nc1ccc2c(c1)OCO2)N1C(=O)c2ccccc2C1=O` (configuration not stated): the inhibition was 0%.

As for `Cc1ccccc1-n1c(SCc2c(C)noc2C)nnc1-c1ccncc1`, the inhibition was 0%.

On to `Cc1csc(NC(=O)CCS(=O)(=O)c2ccc(Br)cc2)n1`, for which the inhibition is 2%.

`Cc1ccc(C(O)c2nc3ccccc3n2C(C)C)cc1` (configuration not stated): the inhibition is 0%.

In the case of `Cc1ccc(C)c(OCC(O)CN2C(C)CCCC2C)c1` (configuration not stated), the inhibition was 0%.

Regarding `CC1CC(C)CN(c2ncnc3c2cnn3-c2ccc(Cl)cc2)C1` (configuration not stated), the inhibition was 1%.

For `CCOC(=O)C1CCN(C(=O)c2ccc(Cl)c(Cl)c2)CC1`, the inhibition is 8%.

As to `Cc1cc(NC(=O)CCOc2ccccc2)no1`, the inhibition is 0%.

For the compound `CC(=O)NC(Cc1c[nH]c2ccccc12)C(=O)OCC(=O)Nc1cc(C)on1` (configuration not stated), the inhibition is 0%.

Consider `O=C(c1cc2ccccc2oc1=O)N1CCSC1c1ccco1` (configuration not stated), for which the inhibition was 8%.

For `CCOc1cc(-c2nc(-c3ccc(C)nc3OCC)no2)cc(OCC)c1OCC`, the inhibition is 0%.

On to `CN1CCc2nc(SCC(=O)Nc3ccc(F)cc3)c(C#N)cc2C1`, for which the inhibition is 8%.

In the case of `CCOC(=O)C1CCCN(c2c(NCc3ccco3)c(=O)c2=O)C1` (configuration not stated), the inhibition was 0%.

`CCCCc1cc2c(c(NC(C)=O)n1)c(=O)oc1ccccc12`: the inhibition was 0%.

Regarding `Nc1nonc1NC(=O)CSc1nc2ccccc2s1`, the inhibition was 0%.

Take `c1ccc(Cc2nnc3n2CCCCC3)cc1`: the inhibition was 6%.

For `COc1ccc(NS(=O)(=O)c2ccc(NC(C)=O)cc2)cc1OC`, the inhibition was 0%.

As for `Cc1ccc(C)c(C(=O)CC2(O)C(=O)N(C)c3ccccc32)c1` (configuration not stated), the inhibition is 0%.

In the case of `CCCCn1c(NCc2ccccc2O)nc2ccccc21`, the inhibition was 0%.

With `COc1ccc(Br)cc1-c1noc(-c2ccccc2)n1`, the inhibition is 4%.
